Out of some 410,000 compounds screened, about 18,000 (4.4%) were called active. Inconclusive results (about 7%) are left out. This is one part of a sample in which actives are shown more often than they occur. Rule as the data show it: active = activity change below about -60%; inconclusive = no clear call, values can overlap the other calls; inactive = above about -39%.
% is scaled to controls: 0 for no effect and ±100 for the full control effect.

The assay in a line: qHTS Assay for inhibitors of the human cytomegalovirus (HCMV). The note with it: HFF cells, HCMV-luciferase reporter, 72 h; at 57.5 µM; stronger effect = lower value. The procedure, abridged:
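Inhibition of viral replication was scored as loss of reporter luminescence in HFFs infected with HCMV-luciferase (MOI 1 PFU/cell) for 72 h; compounds tested at 2 doses, normalized to buffer and Salinomycin controls.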
A general note: In qHTS, concentration-response curves come from the screen itself.
Consider `Cc1cn(C)c(CC(=O)NCc2ccccc2)c1C(=O)O`, for which the activity change, negative = inhibition was 16.2% (inactive).
`COc1ccc(-n2ccn(CC(=O)Nc3ccc(C)c(C)c3)c(=O)c2=O)cc1OC`: the activity change, negative = inhibition was -20.8% (inactive).
In the case of `CC(C)(O)C#Cc1ncc(C(F)(F)F)cc1Cl` it was -30.8% (inactive).
Then `CCC(=O)N1CCc2cc(S(=O)(=O)NC(CC(C)C)C(=O)NCCc3cccc(C)c3)ccc21` (stereo not drawn), with -11.4% (inactive); and `Cc1cc(S(=O)(=O)N2CCOCC2)ccc1OCC(=O)N1CCOCC1`, with -17.6% (inactive); and `C=CCN1C(=O)N(Cc2ccccc2)c2ccccc2S1(=O)=O`, with 8.55% (inactive).
In the case of `CCn1cc(CN2CCC(C(=O)Nc3cccc(-c4cccc(Cl)c4)c3)CC2)cn1` it was -97.6% (active).
As for `Cc1ccc(NC(=O)CN(C)C(=O)c2ccc(Cl)c(S(=O)(=O)NCc3ccco3)c2)cc1`, the activity change, negative = inhibition was -35% (inactive).
In the case of `OC(CNCC1CCCO1)Cn1c2ccc(Br)cc2c2cc(Br)ccc21` (stereo not drawn) it was 2.12% (inactive); in that of `CCOc1ccccc1C(=O)NC1(C(F)(F)F)C(=O)Nc2c1c(=O)[nH]c(=O)n2-c1ccc(F)cc1` (stereo not drawn), -8.54% (inactive).
In the case of `CCc1ccc(NC(=O)CN2C(=O)CCSc3ccc(S(=O)(=O)N4CCCC4)cc32)cc1` it was 14.8% (inactive); in that of `O=[N+]([O-])c1cccc(/C([O-])=C(/C(=S)Nc2ccccc2F)[n+]2ccccc2)c1`, 18% (inactive); in that of `COc1ccc2c(CC(=O)N3CCc4cc(OC)c(OC)cc4C3)coc2c1`, -13.1% (inactive).
Take `Cc1ccccc1CSc1nc(-c2ccccc2)nc2c1Cc1c(CO)cnc(C)c1O2`: the activity change, negative = inhibition was 8.94% (inactive).
Take `CC(C)NC(=O)COCc1cc(-c2ccc3c(c2)OCO3)on1`: the activity change, negative = inhibition is -102% (active).
Then `Nc1ccc(-c2sc(N)nc2-c2ccccc2)cc1`, with -103% (active); and `CC(=O)N1CCc2ccc(N)cc21`, with -18% (inactive); and `CCn1cc(C(=O)NCCc2ccccc2)c(=O)c2cc(S(=O)(=O)N3CCCCCC3)ccc21`, with -9.08% (inactive).
Then `Cc1ccc(Cn2c(C)c3cnn(CC(=O)NCc4ccccc4)c(=O)c3c2C)cc1`, with -4.95% (inactive); and `CCNC(=S)Nc1ccc2c(c1)c(=O)n(C)n2Cc1ccc(Cl)cc1`, with -4.48% (inactive); and `COC(=O)c1ccc(/C=N/OCC(=O)Nc2cc(F)ccc2F)cc1`, with 36.6% (inactive).
Then `Cc1c(NC(=O)c2c([N+](=O)[O-])cnn2C)c(=O)n(-c2ccccc2)n1C`, with 7.76% (inactive); and `COc1ccc2c(c1)C(C)=CC(C)(C)N2C(=O)CNCc1ccc2c(c1)OCO2`, with -9.9% (inactive).
With `N/C(=N\OC(=O)CCc1ccccc1)c1ccc(Cl)cc1`, the activity change, negative = inhibition was 10.6% (inactive).
In the case of `Cc1ccc(-n2nc3c(=O)n(C(C)C(=O)NCc4ccc5c(c4)OCO5)nc(C)c3c2C)cc1` (stereo not drawn) it was -83.4% (active); in that of `COc1ccc(C(F)(F)F)cc1N/C=C\c1nnnn1-c1ccc(C)cc1`, 34.7% (inactive); in that of `O=C(CSc1nc2c(c(=O)[nH]1)CN(Cc1ccc3c(c1)OCO3)CC2)Nc1cc(F)ccc1F`, -1.41% (inactive).
In the case of `CC(C)(C)c1ccc(S(=O)(=O)N2CCN(C(=O)c3cc(-c4ccc(Br)cc4)n[nH]3)CC2)cc1` it was 0% (inactive); in that of `O=C(NCCc1ccc(C(F)(F)F)cc1)c1ccc2c(c1)OCO2`, -38.1% (inactive); in that of `COC(=O)c1ccc(COc2ccc(C#N)cc2)o1`, -13.9% (inactive).
Then `CCN(CC(=O)Nc1c(F)cccc1F)C(=O)CN1c2cccc3cccc(c23)S1(=O)=O`, with -81.2% (active).
As to `O=C(NN=Cc1ccccc1O)NN=Cc1ccccc1O`, the activity change, negative = inhibition was -96.4% (active).
In the case of `Cc1sc(C2C(C#N)=C(N)N(c3cccc(Cl)c3)C3=C2C(=O)CCC3)cc1CN1CCOCC1` (stereo not drawn), the activity change, negative = inhibition was -21.6% (inactive).
In the case of `Cc1ccc(-c2nn(CCC(=O)Nc3ccc(Cl)c(Cl)c3)c(=O)c3ccccc23)cc1`, the activity change, negative = inhibition was -16.5% (inactive).
In the case of `CCc1cc2c(cc3c(=O)n(CC(=O)N4CCN(c5cc(Cl)ccc5C)CC4)ncn32)s1` it was 85.8% (inactive).
In the case of `Cc1ccc(C(=O)COC(=O)C(Cc2c[nH]c3ccccc23)NC(=O)c2ccc(Br)cc2)cc1` (stereo not drawn) it was 0% (inactive); in that of `CCOc1ccc(NC(=O)c2cnn(-c3ccccc3)c2-n2cccc2)cc1`, -19.9% (inactive).
As for `CCc1nc(-c2cc(S(=O)(=O)N3CCN(c4ccc(OC)cc4)CC3)ccc2OC)no1`, the activity change, negative = inhibition is 48.2% (inactive).
Consider `COc1cccc(-c2n[nH]c3c2C(c2cccc(O)c2)N(C)C3=O)c1` (stereo not drawn), for which the activity change, negative = inhibition was 179% (inactive).
Then `CC1C(C)N(C(=O)CCl)c2ccccc2N1C(=O)CCl` (stereo not drawn), with -38.8% (inactive).
In the case of `Cc1ccc2onc(CC(=O)N3CCN(c4ccc(Cl)cc4)CC3)c2c1` it was -15.9% (inactive); in that of `CCOc1ccc(S(=O)(=O)NCCC(=O)NNC(=O)c2ccc(F)cc2)cc1`, 70.6% (inactive).
On to `Clc1ccc2c(c1)C1=C(C(c3ccncc3)O2)C(c2ccc(Br)cc2)n2ncnc2N1` (stereo not drawn), for which the activity change, negative = inhibition is -78.3% (active).
Then `CC(=O)Nc1ccc(S(=O)(=O)Nc2cc(C)cn(Cc3ccc(C)cc3)c2=O)cc1`, with -7.02% (inactive); and `c1ccc(Cn2nnc3c(NCC4CC4)ncnc32)cc1`, with 30.2% (inactive).
Then `O=C(NC(c1ccc(Cl)cc1)c1cnccn1)C1CCN(Cc2ccc(Cl)cc2)CC1` (stereo not drawn), with 18.3% (inactive); and `CC(C)CCNC(=O)CSc1nc2ccccc2nc1Cc1ccc(Cl)cc1`, with -7.66% (inactive); and `CCN(CC)c1ccc(/C=N/NC(=O)CNC(=O)c2cccs2)cc1`, with -20% (inactive).
Take `CCN(CC)S(=O)(=O)c1ccc(C)c(NC(=O)COc2ccc(Br)cc2Cl)c1`: the activity change, negative = inhibition was 24.1% (inactive).
Then `COc1ccc(S(=O)(=O)N2CCN(c3ncnc4c(-c5ccccc5)nsc34)CC2)cc1`, with 3.62% (inactive).
In the case of `COc1ccc(CCNC(=O)c2c3c(nc4ccccc24)C(=O)N(C2CCCCC2)C3)cc1OC` it was -6.18% (inactive).
Then `CN(C(=O)CSc1nc2ccccc2n1Cc1ccccc1C#N)c1ccccc1`, with -3.45% (inactive); and `COc1cc(/C=C2/SC(=S)N(Cc3ccccc3)C2=O)cc(OC)c1O`, with -63.1% (active); and `O=C(/C(=C/c1cccc(Cl)c1)c1nc2ccccc2[nH]1)c1ccccc1`, with -99.6% (active).
As for `Cc1ccc(CCNC(=O)c2ccc3c(c2)N(Cc2cc(C)ccc2C)C(=O)c2ccccc2S3=O)cc1` (stereo not drawn), the activity change, negative = inhibition was -0.139% (inactive).
In the case of `Cc1c(Cl)cccc1NC(=O)CSc1ccc(-c2cccnc2)nn1` it was -12.1% (inactive).
Then `Cn1cc([N+](=O)[O-])c(C(=O)Nc2ccc3c(c2)OCCO3)n1`, with -91% (active); and `Fc1ccc(C(Nc2ccc(Cl)c(C(F)(F)F)c2)c2nnc(-c3ccccc3)o2)cc1` (stereo not drawn), with -0.379% (inactive).

Values taken from PubChem BioAssay AID1259415 (National Center for Advancing Translational Sciences (NCATS), 2018).
